Our source for the growth values is PubChem BioAssay (NCI).

The panel holds about 83,000 compounds, 20% with a hit somewhere; the sample as a whole holds those more often.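 Treatment: one concentration, 48 hours, 96-well format. Scoring: percent growth, with anything below 10 considered active.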 A number with no mark means an inactive call. Activity calls are given as the source filed them.

Some test systems named below: NCI-H23 lung; NCI-H226 lung; NCI-H322M lung; HOP-62 NSCLC; NCI-H460 lung; HOP-92 NSCLC; NCI-H522 lung; A549/ATCC NSCLC; 786-0 renal; COLO 205 colon.
Assay in all cases: NCI-60 one-dose screen, 48 h (100 = growth as untreated, 0 = no growth, -100 = all killed)
Settings in all cases: 10 µM unless noted

Regarding `CCO/C=N/C1=C(C#N)C(c2ccc(OC)cc2)c2sc3c(F)cccc3c2O1` (stereo not given), the growth in the assay with NCI-H23 lung was 48.9%; in the assay on NCI-H226 lung it was 63%; in the assay with NCI-H322M lung, 51.5%; in the assay on HOP-62 NSCLC, 49.5%; in the assay with NCI-H460 lung, 12.7%; with HOP-92 NSCLC it was 62.6%. In addition, the growth is 0.128% (active) in the assay with NCI-H522 lung, 43.3% in the assay with A549/ATCC NSCLC, 33.3% in the assay with 786-0 renal and 39.2% with COLO 205 colon.
As for `Fc1cc(F)cc(C(c2c[nH]c3ccccc23)c2c[nH]c3ccccc23)c1`, the growth in the assay on NCI-H23 lung was 89.4%; in the assay on NCI-H226 lung, 103%; in the assay on NCI-H322M lung, 86.1%; with HOP-62 NSCLC it was 91.1%; with NCI-H460 lung, 97.8%; in the assay with HOP-92 NSCLC, 89.4%. In addition, the growth is 75% in the assay with NCI-H522 lung, 82% in the assay on A549/ATCC NSCLC, 98% with 786-0 renal and 97.8% with COLO 205 colon.
As to `CC(C)N1CCN(Cc2ccc3c(NNC(=O)c4ccccc4)nc4cc(F)ccc4n23)CC1`, the growth is 28.6% in the assay with NCI-H23 lung; 14.5% with NCI-H226 lung; 29.3% in the assay with NCI-H322M lung; 24.9% in the assay with HOP-62 NSCLC; 3.96% (active) in the assay with NCI-H460 lung; 49% in the assay with HOP-92 NSCLC. Moreover, the growth in the assay with NCI-H522 lung is 22.8%; in the assay with A549/ATCC NSCLC, 16.2%; in the assay with 786-0 renal, 34.2%; in the assay on COLO 205 colon, 17.1%.
Take `CC(C)=NNc1ccccn1`: the growth in the assay on NCI-H23 lung was 68%; with NCI-H226 lung it was 40.9%; in the assay with NCI-H322M lung, 19.4%; with HOP-62 NSCLC it was 32.8%; with NCI-H460 lung, 30%; in the assay with HOP-92 NSCLC it was 40.4%. Moreover, the growth with NCI-H522 lung was 25.5%; with A549/ATCC NSCLC, 35.1%; in the assay with 786-0 renal, 61.7%; with COLO 205 colon, 3.92% (active).
With `COC(=O)c1c2c(c(C)[n+]([O-])c1C)C(=O)C=C(NCc1ccc(OC)cc1)C2=O`, the growth in the assay with NCI-H23 lung was -38.8% (active); in the assay with NCI-H226 lung, -8.68% (active); in the assay with NCI-H322M lung, -6.26% (active); with HOP-62 NSCLC, 3.79% (active); in the assay on NCI-H460 lung it was -3.91% (active); in the assay with HOP-92 NSCLC, -35.3% (active). Moreover, the growth with NCI-H522 lung was -19.5% (active); with A549/ATCC NSCLC it was -18.4% (active); in the assay on 786-0 renal, 3.11% (active); in the assay with COLO 205 colon, -54% (active).
As for `CCOC(=O)c1ccc2[nH]c(O)c(C(=Nc3ccc(N(C)C(=O)CN4CCN(C)CC4)cc3)c3ccccc3)c2c1`, the growth in the assay with NCI-H23 lung is -59.3% (active); in the assay on NCI-H226 lung it was 15.5%; in the assay with NCI-H322M lung, 11.7%; with HOP-62 NSCLC, -5.97% (active); in the assay with NCI-H460 lung, -27.1% (active); in the assay on HOP-92 NSCLC, 30.3%. Further, the growth is -48.8% (active) in the assay with NCI-H522 lung, -20.5% (active) in the assay with A549/ATCC NSCLC, -95% (active) in the assay with 786-0 renal and -56.3% (active) in the assay with COLO 205 colon.
Turning to `C#CCOc1cccc(Nc2ncnc3ccc(NC(=O)CCl)cc23)c1`, the growth in the assay on NCI-H23 lung is -66.8% (active); with NCI-H226 lung, 21%; with NCI-H322M lung it was -18.8% (active); with HOP-62 NSCLC, -35.4% (active); with NCI-H460 lung, -19.9% (active); in the assay on HOP-92 NSCLC, -76.5% (active). The growth with NCI-H522 lung was -76.3% (active); in the assay with A549/ATCC NSCLC, -38.6% (active); in the assay with 786-0 renal it was -81.9% (active); in the assay on COLO 205 colon, -64.6% (active).
Regarding `N#Cc1c(-c2ccc(Cl)cc2)nc(SCC(=O)NC2=NN=C(c3ccccc3)CS2)[nH]c1=O`, the growth with NCI-H23 lung is 76.3%; with NCI-H226 lung it was 106%; in the assay with NCI-H322M lung it was 89.7%; in the assay with HOP-62 NSCLC, 68.9%; with NCI-H460 lung it was 110%; in the assay with HOP-92 NSCLC it was 58.2%. Besides, the growth in the assay with NCI-H522 lung is 66.4%; in the assay on A549/ATCC NSCLC it was 90.6%; in the assay with 786-0 renal it was 93%; in the assay with COLO 205 colon, 80.7%.
As to `COc1ccc2cc(C(=O)c3coc4ccc(O)cc34)ccc2c1`, the growth is 96% with NCI-H23 lung; 104% in the assay with NCI-H226 lung; 95.8% in the assay on NCI-H322M lung; 94.9% with HOP-62 NSCLC; 105% in the assay on NCI-H460 lung; 95.4% in the assay with HOP-92 NSCLC. In addition, the growth in the assay with NCI-H522 lung is 72.9%; in the assay on A549/ATCC NSCLC it was 92.8%; in the assay on 786-0 renal, 94.1%; with COLO 205 colon, 101%.
As to `COc1cc(CNS(=O)(=O)c2ccc(C)cc2)ccc1OCc1cn(-c2ccc(Br)cc2)nn1`, the growth was 103% in the assay on NCI-H23 lung; 93.5% in the assay with NCI-H226 lung; 101% in the assay on NCI-H322M lung; 92.4% in the assay on HOP-62 NSCLC; 110% in the assay on NCI-H460 lung; 112% in the assay on HOP-92 NSCLC. Also, the growth with NCI-H522 lung was 91.8%; in the assay with A549/ATCC NSCLC it was 99.5%; in the assay with 786-0 renal, 109%; in the assay on COLO 205 colon, 120%.
Consider `CCOC(=O)c1[nH]c(=O)c2c(C)nc(-c3ccccc3)cc2c1O`, for which the growth was 105% with NCI-H23 lung; 93% in the assay on NCI-H226 lung; 118% in the assay with NCI-H322M lung; 124% with HOP-62 NSCLC; 102% in the assay with NCI-H460 lung; 78.5% in the assay on HOP-92 NSCLC. The growth in the assay with NCI-H522 lung was 92.7%; in the assay with A549/ATCC NSCLC, 101%; with 786-0 renal, 112%; in the assay on COLO 205 colon, 117%.
With `COc1cc(-c2cc(-c3ccc(N(C)C)cc3)nc(N3CCC(O)CC3)c2C#N)cc(OC)c1OC`, the growth is 3.6% (active) in the assay with NCI-H23 lung; -6.93% (active) in the assay with NCI-H226 lung; 25.8% in the assay with NCI-H322M lung; 41.4% in the assay on HOP-62 NSCLC; -27.9% (active) with NCI-H460 lung; -25% (active) with HOP-92 NSCLC. Moreover, the growth in the assay with NCI-H522 lung is -36.3% (active); with A549/ATCC NSCLC it was 11.5%; in the assay on 786-0 renal it was -3.55% (active); in the assay with COLO 205 colon, -17.2% (active).
Regarding `Cc1ccccc1NC(=O)c1sc2nc(C)c(C(=O)/C=C/c3ccccc3)cc2c1N`, the growth in the assay with NCI-H23 lung is 43.3%; with NCI-H226 lung, 26.2%; in the assay on NCI-H322M lung it was 55.5%; with HOP-62 NSCLC, 9.21% (active); with NCI-H460 lung it was 0.299% (active); in the assay with HOP-92 NSCLC, 37%. Further, the growth with NCI-H522 lung was 17.9%; in the assay with A549/ATCC NSCLC it was 14.3%; in the assay on 786-0 renal it was -16.9% (active); in the assay with COLO 205 colon, 64.1%.
